According to PubChem BioAssay (NCATS):
Inconclusive results are not listed. The source made the active and inactive calls. Calls come from the whole dose curve; as a rule, active = well fitted curve in the direction sought with a large enough effect; inconclusive = small, poorly fitted or top-dose-only effect, or another doubt; inactive = no such curve, though single readings can be large; an effect the other way counts as inactive or inconclusive.

Assays:
[1] = qHTS of pediatric cancer cell lines to identify multiple opportunities for drug repurposing: Primary screen for OHS-50 cells (AID 1347103); note: nearly all actives have a fitted effect of over 40% in size; note: potency is the fitted concentration of half-maximal effect
How it was run: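 Cells (500-1,000/well) rested 5 h, then received compounds for 48 h; metabolically active cells were measured by CellTiter-Glo luminescence. Final concentrations spanned up to 46 µM (MIPE, 11-point) or 0.59 nM-46 µM (NPC, 8-point) in primary screens, 11-point in follow-ups.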

[2] = qHTS of pediatric cancer cell lines to identify multiple opportunities for drug repurposing: Primary screen for RD cells (AID 1347104); note: nearly all actives have a fitted effect of over 55% in size; note: potency is the fitted concentration of half-maximal effect
How it was run: (§1)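 Luminescence from CellTiter-Glo served as readout of metabolically active cells after 48 h compound exposure. Titrations: MIPE 11-point, from 0.78 nM; NPC 8-point, from 0.59 nM (final). Concentration-response curves came straight from the primary screen.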

[3] = qHTS of pediatric cancer cell lines to identify multiple opportunities for drug repurposing: Primary screen for MG 63 (6-TG R) cells (AID 1347105); note: nearly all actives have a fitted effect of over 50% in size; note: potency is the fitted concentration of half-maximal effect
How it was run: as §1

[4] = qHTS of pediatric cancer cell lines to identify multiple opportunities for drug repurposing: Primary screen for control Hh wild type fibroblast cells (AID 1347106);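 note: a drop in luminescence marks cytotoxicity and a rise apparent proliferation; nearly all actives have a fitted effect of over 55% in size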
How it was run: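 Cells (500-1,000/well) in growth media were settled 5 h at 37 degrees C, then given compounds for 48 h. Viability was read as CellTiter-Glo luminescence. Primary runs used MIPE at 11 points (0.78 nM-46 µM) and NPC at 8 points (0.59 nM-46 µM); follow-ups used 11 points.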

[5] = qHTS of pediatric cancer cell lines to identify multiple opportunities for drug repurposing: Primary screen for Rh41 cells (AID 1347108); note: nearly all actives have a fitted effect of over 70% in size; note: potency is the fitted concentration of half-maximal effect;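 for activity change, negative = cytotoxic: luminescence drop marks cytotoxic hits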
How it was run: as §1

[6] = qHTS of pediatric cancer cell lines to identify multiple opportunities for drug repurposing: Primary screen for Rh18 cells (AID 1347102); note: nearly all actives have a fitted effect of over 65% in size; note: potency is the fitted concentration of half-maximal effect
How it was run: (§2)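 Viability after 48 h compound treatment at 37C, 500-1,000 cells/well, read as ATP luminescence with CellTiter-Glo. Primary screens used 11-point (MIPE, 0.78 nM-46 µM) or 8-point (NPC, 0.59 nM-46 µM) final concentrations; follow-up screens used 11-point dilutions.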

[7] = qHTS of pediatric cancer cell lines to identify multiple opportunities for drug repurposing: Primary screen for Rh30 cells (AID 1347107); note: nearly all actives have a fitted effect of over 75% in size
How it was run: as §2

[8] = qHTS of pediatric cancer cell lines to identify multiple opportunities for drug repurposing: Confirmatory screen for A673 cells (AID 1347110); note: nearly all actives have a fitted effect of over 65% in size; note: potency is the fitted concentration of half-maximal effect
How it was run: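 Concentration-response curves came straight from titrations: 11 points (0.78 nM to 46 µM) for MIPE and several concentrations (0.59 nM to 46 µM) for NPC in primary, 11 points in follow-up. Readout: ATP luminescence at 48 h.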

[9] = qHTS of pediatric cancer cell lines to identify multiple opportunities for drug repurposing: Confirmatory screen for LAN-5 cells (AID 1347113); note: nearly all actives have a fitted effect of over 65% in size; note: potency is the fitted concentration of half-maximal effect
How it was run: as §2

[10] = qHTS of pediatric cancer cell lines to identify multiple opportunities for drug repurposing: Confirmatory screen for DAOY cells (AID 1347114); note: nearly all actives have a fitted effect of over 65% in size; note: potency is the fitted concentration of half-maximal effect
How it was run: (§3)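 Viability measured as metabolically active cells via CellTiter-Glo luminescence following 48 hours of compound exposure, 11-point dilutions in confirmatory testing. 500-1,000 cells/well plated 5 hours before dosing; controls were DMSO and 2.3 µM bortezomib.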

[11] = qHTS of pediatric cancer cell lines to identify multiple opportunities for drug repurposing: Confirmatory screen for control Hh wild type fibroblast cells (AID 1347121); note: nearly all actives have a fitted effect of over 70% in size
How it was run: as §2

[12] = qHTS of pediatric cancer cell lines to identify multiple opportunities for drug repurposing: Confirmatory screen for NB1643 cells (AID 1347109); note: nearly all actives have a fitted effect of over 45% in size; note: potency is the fitted concentration of half-maximal effect
How it was run: as §2

[13] = qHTS of pediatric cancer cell lines to identify multiple opportunities for drug repurposing: Confirmatory screen for BT-12 cells (AID 1347112); note: nearly all actives have a fitted effect of over 55% in size; note: potency is the fitted concentration of half-maximal effect
How it was run: as §2

[14] = qHTS of pediatric cancer cell lines to identify multiple opportunities for drug repurposing: Confirmatory screen for NB-EBc1 cells (AID 1347115); note: nearly all actives have a fitted effect of over 45% in size; note: potency is the fitted concentration of half-maximal effect
How it was run: as §2

[15] = qHTS of pediatric cancer cell lines to identify multiple opportunities for drug repurposing: Confirmatory screen for SK-N-MC cells (AID 1347111);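 note: cells exposed to compound for 48 h before the readout; nearly all actives have a fitted effect of over 70% in size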; note: potency is the fitted concentration of half-maximal effect
How it was run: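 SK-N-MC cells at 500-1,000 cells/well in growth media were pre-incubated 5 h, then exposed to compounds at 11-point dilutions for 48 h at 37 degrees C, 5% CO2. Viability was read as CellTiter-Glo luminescence.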

[16] = qHTS of pediatric cancer cell lines to identify multiple opportunities for drug repurposing: Confirmatory screen for BT-37 cells (AID 1347117); conditions: BT-37 pediatric cancer cells, viability; activity change, negative = cytotoxic: at 45.9 µM (top of the series); note: nearly all actives have a fitted effect of over 55% in size; note: potency is the fitted concentration of half-maximal effect
How it was run: as §2

[17] = qHTS of pediatric cancer cell lines to identify multiple opportunities for drug repurposing: Confirmatory screen for TC32 cells (AID 1347118)
How it was run: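 TC32 cells, 500-1,000/well in growth medium, compound-treated 48 h at 37 °C; viability from CellTiter-Glo luminescence. Primary screen: MIPE 11-point (0.78 nM–46 µM final), NPC 8-point (0.59 nM–46 µM final); confirmatory at 11-point dilutions.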

[18] = qHTS of pediatric cancer cell lines to identify multiple opportunities for drug repurposing: Confirmatory screen for MG 63 (6-TG R) cells (AID 1347119); note: nearly all actives have a fitted effect of over 55% in size; note: potency is the fitted concentration of half-maximal effect
How it was run: as §2

[19] = qHTS of pediatric cancer cell lines to identify multiple opportunities for drug repurposing: Confirmatory screen for U-2 OS cells (AID 1347122)
How it was run: as §2

[20] = qHTS of pediatric cancer cell lines to identify multiple opportunities for drug repurposing: Confirmatory screen for SJ-GBM2 cells (AID 1347116); note: nearly all actives have a fitted effect of over 60% in size; note: potency is the fitted concentration of half-maximal effect
How it was run: as §3

Measured: Potency

COc1cc(C(=O)NC2CCN(C)CC2)ccc1Nc1ncc2c(n1)N(C1CCCC1)CCC(=O)N2C(C)C
inactive: [4]
active: [1] 3.43 µM | [2] 20.9 µM | [3] 2.96 µM | [5] 14.8 µM

N#CC(=Cc1ccc(O)c(O)c1)C(=O)NCc1ccccc1
inactive: [6] | [4]

COc1ccc(Nc2nccc(NCCO)n2)cc1
inactive: [1] | [2] | [3] | [4] | [5]

CCCNS(=O)(=O)Nc1ncnc(OCCOc2ncc(Br)cn2)c1-c1ccc(Br)cc1
inactive: [1] | [2] | [3] | [4] | [7]

O=C1c2c(O)cccc2[C@@H]([C@@H]2O[C@H](CO)[C@@H](O)[C@H](O)[C@H]2O)c2cc(CO)cc(O)c21
inactive: [1] | [2] | [3] | [7] | [5] | [8] | [9] | [10] | [11]

O=C(O)CCCCCC(=O)NN=C1CCCC1
inactive: [6] | [3] | [7] | [5]

C=Cc1c(C)c2cc3nc(cc4[nH]c(cc5nc(cc1[nH]2)C(C)=C5CCC(=O)O)c(CCC(=O)OC)c4C)[C@@]1(C)C3=CC=C(C(=O)OC)[C@H]1C(=O)OC
inactive: [7] | [12] | [13] | [14] | [11]
active: [1] 0.769 µM | [2] 0.105 µM | [3] 1.18 µM | [5] 0.0743 µM

CN1C(C(=O)Nc2ccccn2)=C(O)c2sc(Cl)cc2S1(=O)=O
inactive: [1]

NC(=O)Nc1cc(-c2ccc(CN3CCOCC3)cc2)sc1C(N)=O
inactive: [4]
active: [1] 0.217 µM | [2] 8.33 µM | [3] 11.8 µM | [5] 7.43 µM | [12] 0.414 µM | [8] 11.7 µM | [15] 0.657 µM | [16] 18.5 µM | [17] 0.414 µM | [18] 3.69 µM | [19] 11.7 µM

C[C@@H](NCc1cc2ccccc2[nH]1)c1cccc2ccccc12
inactive: [1] | [2] | [3] | [4] | [7] | [5]

CC(=CC(=O)Nc1ccccc1C(=O)O)c1ccc2ccccc2c1
inactive: [6] | [3] | [7]

COc1ccc([C@@H]2CNC(=O)C2)cc1OC1CCCC1
inactive: [1]
active: [2] 3.32 µM | [3] 5.9 µM | [5] 3.72 µM

COC(=O)C=CC(=O)OC
active: [3] 0.235 µM | [5] 23.5 µM | [15] 3.29 µM | [14] 20.8 µM | [16] 3.29 µM | [17] 3.29 µM | [18] 13.1 µM
inactive: [6] | [7] | [8] | [10] | [20] | [11]

Nc1nc(=O)n([C@H]2CSC(CO)O2)cc1F (stereo partly specified)
inactive: [1] | [2] | [3] | [4] | [7] | [5]

C=C(C)[C@@H]1CC[C@]2(C)CC[C@]3(C)[C@H](CC[C@@H]4[C@@]5(C)CC[C@H](O)C(C)(C)[C@H]5CC[C@]43C)[C@@H]12
inactive: [1] | [2] | [3] | [7] | [5]

COc1cc(C=CC(=O)CC(=O)C=Cc2ccc(O)c(OC)c2)ccc1O
active: [6] 38.2 µM | [5] 30.3 µM | [8] 10.7 µM | [15] 15.1 µM | [13] 38 µM | [9] 26.9 µM | [16] 30.2 µM | [17] 9.55 µM | [18] 26.9 µM

CCNC(=O)Nc1ccc(-c2nc3c(c(N4CCOC[C@H]4C)n2)CCN(C2COC2)C3)cc1
active: [1] 0.485 µM | [2] 1.05 µM | [3] 0.743 µM | [5] 1.48 µM

O=C(c1ccc(F)cc1)N1CCC[C@H](c2nc(-c3ccc(F)cc3)no2)C1
inactive: [1] | [2] | [3] | [4] | [7] | [5]

CCOc1cc2c(c(F)c1OCC)C(=N)N(CC(=O)c1cc(N3CCOCC3)c(OC)c(C(C)(C)C)c1)C2
inactive: [4]
active: [1] 21.7 µM | [2] 16.6 µM | [3] 14.8 µM | [5] 23.5 µM

COc1cccc2c1C(=O)c1c(O)c3c(c(O)c1C2=O)C[C@@](O)(C(C)=O)C[C@H]3O[C@H]1C[C@H](N)[C@H](O)[C@H](C)O1
inactive: [7]
active: [1] 0.344 µM | [2] 0.0743 µM | [3] 0.372 µM | [5] 0.0469 µM | [8] 0.414 µM | [15] 0.165 µM | [13] 1.31 µM | [9] 0.185 µM | [10] 3.69 µM | [20] 1.31 µM | [16] 0.165 µM | [18] 0.233 µM | [19] 7.37 µM

CC1(C)O[C@@H]2C[C@H]3[C@@H]4CCC5=CC(=O)C=C[C@]5(C)[C@@H]4[C@@H](O)C[C@]3(C)[C@]2(C(=O)CO)O1
not listed: [1] | [2] | [12] | [17] | [19] | [20]
inactive: all other assays above
